# Results taken from doi:10.1101/2024.03.05.583629.
# Biological target: pT7_6His-AlfaTag-HOXD13 (human, UniProt P35453 263-343)
# Assay: PADIT-seq
# Conditions: dsDNA, one strand shown
# Chain of pT7_6His-AlfaTag-HOXD13 (P35453 263-343): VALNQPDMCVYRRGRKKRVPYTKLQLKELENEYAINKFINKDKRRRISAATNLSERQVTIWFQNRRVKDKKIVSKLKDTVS
row,Sequence,binding signal [log2FC]
1,CTCGAGGATATCAAGATCTGGCCTCGGCCTTTTACAAGGAACCTCTAGCTAGCCGACTCACTATAGGGATAATCGCCCTGAGCAAAGACC,3.37 ± 0.074
2,CTCGAGGATATCAAGATCTGGCCTCGGCGTTTTATCTGGAACCTCTAGCTAGCCGACTCACTATAGGGATAATCGCCCTGAGCAAAGACC,0.898 ± 0.106
3,CTCGAGGATATCAAGATCTGGCCTCGGCCACCTAAAAGGAACCTCTAGCTAGCCGACTCACTATAGGGATAATCGCCCTGAGCAAAGACC,-0.327 ± 0.133
4,CTCGAGGATATCAAGATCTGGCCTCGGCTTTTTAAGCGGAACCTCTAGCTAGCCGACTCACTATAGGGATAATCGCCCTGAGCAAAGACC,0.814 ± 0.0936
5,CTCGAGGATATCAAGATCTGGCCTCGGCCTGCTAAAAGGAACCTCTAGCTAGCCGACTCACTATAGGGATAATCGCCCTGAGCAAAGACC,0.179 ± 0.113
6,CTCGAGGATATCAAGATCTGGCCTCGGCCGTCTAAAAGGAACCTCTAGCTAGCCGACTCACTATAGGGATAATCGCCCTGAGCAAAGACC,-0.577 ± 0.117
7,CTCGAGGATATCAAGATCTGGCCTCGGCCGCCCAGGCGGAACCTCTAGCTAGCCGACTCACTATAGGGATAATCGCCCTGAGCAAAGACC,-0.81 ± 0.134
8,CTCGAGGATATCAAGATCTGGCCTCGGCACCCTAAAAGGAACCTCTAGCTAGCCGACTCACTATAGGGATAATCGCCCTGAGCAAAGACC,0.642 ± 0.0968
9,CTCGAGGATATCAAGATCTGGCCTCGGCATTTTAGGTGGAACCTCTAGCTAGCCGACTCACTATAGGGATAATCGCCCTGAGCAAAGACC,0.159 ± 0.111
10,CTCGAGGATATCAAGATCTGGCCTCGGCCTTTTACTTGGAACCTCTAGCTAGCCGACTCACTATAGGGATAATCGCCCTGAGCAAAGACC,0.95 ± 0.0821
11,CTCGAGGATATCAAGATCTGGCCTCGGCCGCATCCGCGGAACCTCTAGCTAGCCGACTCACTATAGGGATAATCGCCCTGAGCAAAGACC,-0.957 ± 0.122
12,CTCGAGGATATCAAGATCTGGCCTCGGCATTTTAGCTGGAACCTCTAGCTAGCCGACTCACTATAGGGATAATCGCCCTGAGCAAAGACC,-0.225 ± 0.108
